The source of these data is PubChem BioAssay (EPA / NIEHS).

As usually defined, the AC50 is the concentration at which the activity in the assay is half-maximal.

In test [1] the target is PGR (gene 5241) (UniProt P06401). The experiment in a line: TOX21_PR_BLA_Followup_Antagonist_ratio: Tox21 HEK293 Progesterone Receptor (PR) Antagonism Beta-lactamase Follow-Up Assay, Ratio (AID 2283934). The essentials:
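PR-UAS-bla HEK293T cells in medium with 2% charcoal-stripped FBS were treated with compounds plus 1 nM (final) promegestone (R5020) for 16 hr at 37C. LiveBLAzer B/G FRET substrate was then added for 2 h at room temperature; signal is cleaved/uncleaved substrate ratio versus DMSO.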

Test [2] is described as follows: TOX21_PR_BLA_Followup_Agonist_viability: Viability Assessment in the Tox21 HEK293 Progesterone Receptor (PR) Agonism Beta-lactamase Follow-Up Assay (AID 2283935).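 Note: signal loss means lower viability so actives are cytotoxic.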 The essentials: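 PR-UAS-bla HEK293T cells in 2% charcoal-stripped FBS medium, compound added after 6 hr plating, 16 hr at 37C/5% CO2. After bla FRET read, CellTiter-Glo added; luminescence read after 30 min at room temperature; signal loss marks cytotoxicity.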

Test [3] is described as follows: TOX21_PR_BLA_Followup_Antagonist_viability: Viability Assessment in the Tox21 HEK293 Progesterone Receptor (PR) Antagonism Beta-lactamase Follow-Up Assay (AID 2283936).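 Note: hits lower the luminescence signal meaning cytotoxicity.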 The essentials: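 PR-UAS-bla HEK293T cells (3,000/well, 2% charcoal-stripped FBS) given compound plus R5020 agonist, 16 h at 37C. CellTiter-Glo added after bla read, 30 min at room temperature; luminescence loss indicates cytotoxicity.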

The nature of test [4]: TOX21_PR_LUC_Followup_Agonist_viability: Viability Assessment in the Tox21 HEK293 Progesterone Receptor (PR) Agonism Luciferase Follow-Up Assay (AID 2283941).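 Note: loss of signal means cytotoxicity so actives lower viability.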 The essentials: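 HEK293-PR-A-luc cells, pre-cultured 5 days in 10% charcoal-stripped FBS, were seeded at 3,000 cells/well, rested 5 h at 37C, then given compound in DMSO for 16 h at 37C. Cellular ATP was read by CellTiter-Glo luminescence; signal loss indicates cytotoxicity.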

Test [5] has as its target Thyroid hormone receptor alpha (Rattus norvegicus) + Thyroid hormone receptor beta (Rattus norvegicus) (UniProt P18113+P63059). The experiment in a line: TOX21_TR_LUC_GH3_Agonist_Followup: Tox21 GH3 Thyroid Hormone Receptor Agonism Luciferase Follow-Up Assay (AID 2283939). The essentials: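 Rat GH3 cells (1,500/well) in serum-free assay medium, treated with 15-point series, 92 uM to 5 nM final, for 24 h at 37C. Luciferase via ONE-Glo luminescence; gain of signal fitted against DMSO, T3 positive control.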

The target in test [6] is THRA (gene 7067) (UniProt P10827). The experiment in a line: TOX21_TRA_COA_Agonist_Followup_ratio: Tox21 Thyroid Hormone Receptor alpha Agonism through Coactivator Recruitment Follow-Up Assay, Ratio (AID 2283948; active = hit-call score of the fitted dose curve at least 0.9, where 1 is the maximum; inactive = score below 0.9). The essentials: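 Cell-free TR-FRET coactivator recruitment: GST-tagged TRα LBD (2.5 nM) with 0.10% BSA was incubated with compound, then fluorescein-SRC-2 peptide (200 nM) and Tb-anti-GST antibody (2 nM) added. 520:495 nm ratio normalized to DMSO (0%) and T3 (100%).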

In test [7] the target is THRB (gene 7068) (UniProt P10828). Nature of the test: TOX21_TRB_BLA_Agonist_Followup_ratio: Tox21 Thyroid Hormone Receptor beta Agonism Beta-lactamase (BLA) Follow-Up Assay, Ratio (AID 2283954). The essentials:
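Human TRβ LBD–GAL4 DBD fusion in GeneBLAzer UAS-bla HEK293T cells; 11 concentrations in triplicate, 18 h at 37°C/5% CO2, T3 as agonist control. CCF4-AM substrate 2 h at room temperature; 460:530 nm ratio fitted for gain of signal versus DMSO.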

For test [8] the target is unchanged. The experiment in a line: TOX21_TRB_COA_Agonist_Followup_ratio: Tox21 Thyroid Hormone Receptor beta Agonism through Coactivator Recruitment Follow-Up Assay, Ratio (AID 2283963; active = hit-call score of the fitted dose curve at least 0.9, where 1 is the maximum; inactive = score below 0.9). The essentials:
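Cell-free TR-FRET coactivator recruitment: GST-tagged TRβ LBD (5.0 nM) with 0.10% BSA incubated with compound, then fluorescein-SRC-2 peptide (200 nM) and Tb-anti-GST antibody (2 nM) added. 520:495 nm ratio normalized to DMSO (0%) and T3 (100%).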

The target in test [9] is Retinoic acid receptor RXR-alpha (Homo sapiens) (UniProt P19793). The experiment in a line: TOX21_TR_RXR_BLA_Agonist_Followup_ratio: Tox21 Thyroid Hormone Receptor beta Retinoid X Receptor alpha (RXRa) Agonism Beta-lactamase (BLA) Follow-Up Assay, Ratio (AID 2283968). The essentials: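 RXRa-UAS-bla HEK293T cells (GAL4 beta-lactamase reporter) were treated with compounds at 11 concentrations in triplicate for 16 h at 37C/5% CO2, then loaded with CCF4-AM substrate for 2 h at room temperature; activity is the 460:530 nm ratio versus DMSO baseline.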

The nature of test [10]: CEETOX_H295R_PROG_noMTC: CeeTox H295R High-throughput Steroidogenesis Assay for Progesterone (PROG), maximum tolerated concentration (MTC) filtered results only (AID 2283920; active = hit-call score of the fitted dose curve at least 0.9, where 1 is the maximum; inactive = score below 0.9). Particulars: actives raise or lower the signal. The essentials: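 H295R cells, prestimulated 48 h with 10 uM forskolin, exposed 48 h to chemical in 0.1% DMSO. Medium progesterone quantified by MTBE extraction and HPLC-MS/MS; bidirectional fit versus DMSO, concentrations not MTT-filtered.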

Test [11] can be described thus: TOX21_TR_RXR_BLA_Agonist_Followup_viability: Viability Assessment in the Tox21 Thyroid Hormone Receptor beta Retinoid X Receptor alpha (RXRa) Agonism Beta-lactamase (BLA) Follow-Up Assay (AID 2283970). The essentials:
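RXRa-UAS-bla HEK293T cells seeded at 2,500/well in phenol red-free DMEM with 2% charcoal-stripped FBS, exposed to compound 16h at 37C/5% CO2 in qHTS. Viability read by CellTiter-Glo ATP luminescence; bidirectional fitting against DMSO baseline, signal loss indicating cytotoxicity.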

Test [12] concerns the target Nucleoli Translocation, AR (gene 367) (UniProt P10275). The experiment in a line: UPITT_HCI_U2OS_AR_TIF2_Nucleoli_Antagonist: University of Pittsburgh U2OS Androgen Receptor-Transcriptional Intermediary Factor 2 (AR-TIF2) Antagonism High Content Imaging Assay for Nucleoli Translocation (AID 2283997). The essentials: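 U2OS cells co-expressing red-fluorescent-tagged human AR and green-fluorescent-tagged TIF2, imaged by high-content microscopy for nucleolar red fluorescence. Antagonist mode against DHT; primary screen at 20 uM final (0.2% DMSO).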

Test [13] has the same target. Nature of the test: UPITT_HCI_U2OS_AR_TIF2_Nucleoli_Agonist: University of Pittsburgh U2OS Androgen Receptor-Transcriptional Intermediary Factor 2 (AR-TIF2) Agonism High Content Imaging Assay for Nucleoli Translocation (AID 2283998). The essentials: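 Nucleolar translocation of AR-RFP, with TIF2-GFP coexpressed in human osteosarcoma U2OS, imaged by high-content fluorescence. Compounds tested singly at 20 uM final, confirmed in triplicate, then titrated 0.195–50 uM final; gain-of-signal relative to DMSO.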

A short description of test [14]: TOX21_TRB_BLA_Antagonist_Followup_viability: Viability Assessment in the Tox21 Thyroid Hormone Receptor beta Antagonism Beta-lactamase (BLA) Follow-Up Assay (AID 2283961). The essentials: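 ATP-based CellTiter-Glo luminescence (30 min, room temperature) run in the same wells as the TRβ-bla readout. Cells: GeneBLAzer HEK293T expressing GAL4-TRβ LBD, exposed 18 h at 37C to compounds at 11 concentrations in triplicate, stripped-serum medium.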

The nature of test [15]: TOX21_TR_RXR_BLA_Antagonist_Followup_viability: Viability Assessment in the Tox21 Thyroid Hormone Receptor beta Retinoid X Receptor alpha (RXRa) Antagonism Beta-lactamase (BLA) Follow-Up Assay (AID 2283979). The essentials:
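RXRa-bla HEK293T cells (2,500/well, phenol red-free DMEM, 2% charcoal-stripped FBS) were attached 5 h, then exposed to compounds at 11 concentrations in triplicate for 16 h at 37C. Viability measured by CellTiter-Glo ATP luminescence, bidirectional fitting versus DMSO.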

Test [16] has as its target PGR (gene 5241) (UniProt P06401). Nature of the test: TOX21_PR_LUC_Followup_Antagonist: Tox21 HEK293 Progesterone Receptor (PR) Antagonism Luciferase Follow-Up Assay (AID 2283938).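 Note: curve fitted upward as signal gain over DMSO baseline despite antagonist label.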 The essentials: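 Luminescence from ONE-Glo was measured 30 min after reagent addition, following 16 h exposure of HEK293-PR-A-luc cells (3,000/well, plated 5 h earlier) to DMSO-dissolved compounds at 37C; DMSO served as baseline.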

A short description of test [17]: TOX21_PR_LUC_Followup_Antagonist_viability: Viability Assessment in the Tox21 HEK293 Progesterone Receptor (PR) Antagonism Luciferase Follow-Up Assay (AID 2283940). The essentials: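 HEK293-PR-A-luc cells, precultured 5 days in assay medium with 10% charcoal-stripped FBS, were seeded at 3,000 cells/well, treated with compounds in DMSO for 16 h at 37C, and viability was read as cellular ATP by CellTiter-Glo luminescence.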

For test [18], the system named is DIO1 (gene 1733). The experiment in a line: CCTE_GLTED_hDIO1: CCTE's human Deiodinase 1 (DIO1) Inhibition Assay, Great Lakes Toxicology and Ecology Division (GLTED) Lab (AID 2283987).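 Note: isolated human DIO1 enzyme in a cell-free setup rather than cells; enzyme activity read as free iodide liberated from substrate via Sandell-Kolthoff colorimetry.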 The essentials:
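Inhibition read as reduced iodide release: after 3 h of human DIO1 with chemical, free iodide is quantified colorimetrically (Sandell-Kolthoff cerium/arsenic reaction). Triplicate plates, DMSO baseline.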

Inconclusive results are not listed. The source made the active and inactive calls. Rule for the calls, unless noted: active = hit-call score of the fitted dose curve at least 0.9, where 1 is the maximum; inconclusive = response in the unintended direction; inactive = score below 0.9.

Sequence of Nucleoli Translocation, AR (gene 367) (P10275 whole entry, looked up): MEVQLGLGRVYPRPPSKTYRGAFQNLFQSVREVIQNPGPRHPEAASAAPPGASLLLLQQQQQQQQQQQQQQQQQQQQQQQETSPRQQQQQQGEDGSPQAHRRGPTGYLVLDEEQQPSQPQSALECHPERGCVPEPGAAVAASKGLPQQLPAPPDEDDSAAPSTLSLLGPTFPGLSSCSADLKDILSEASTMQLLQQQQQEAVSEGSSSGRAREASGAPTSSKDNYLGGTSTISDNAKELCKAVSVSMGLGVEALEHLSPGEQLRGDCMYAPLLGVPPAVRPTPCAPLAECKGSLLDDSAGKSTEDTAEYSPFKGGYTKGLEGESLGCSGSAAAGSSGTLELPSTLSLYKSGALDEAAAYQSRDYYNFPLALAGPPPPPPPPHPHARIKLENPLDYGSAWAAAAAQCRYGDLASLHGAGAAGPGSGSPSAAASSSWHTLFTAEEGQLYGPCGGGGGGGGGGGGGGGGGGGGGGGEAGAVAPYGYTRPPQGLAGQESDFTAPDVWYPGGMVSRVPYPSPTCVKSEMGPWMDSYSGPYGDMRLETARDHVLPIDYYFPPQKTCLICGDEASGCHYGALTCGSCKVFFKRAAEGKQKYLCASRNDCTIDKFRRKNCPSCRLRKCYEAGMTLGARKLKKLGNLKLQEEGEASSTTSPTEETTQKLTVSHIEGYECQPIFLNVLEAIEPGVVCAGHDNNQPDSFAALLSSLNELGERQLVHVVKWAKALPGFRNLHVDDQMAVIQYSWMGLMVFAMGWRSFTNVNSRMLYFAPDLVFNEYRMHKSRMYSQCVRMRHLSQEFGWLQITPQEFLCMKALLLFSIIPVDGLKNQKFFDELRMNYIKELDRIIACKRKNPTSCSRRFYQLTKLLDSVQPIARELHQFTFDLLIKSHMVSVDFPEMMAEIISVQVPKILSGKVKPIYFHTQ
Sequence of PGR (gene 5241) (P06401 whole entry, looked up): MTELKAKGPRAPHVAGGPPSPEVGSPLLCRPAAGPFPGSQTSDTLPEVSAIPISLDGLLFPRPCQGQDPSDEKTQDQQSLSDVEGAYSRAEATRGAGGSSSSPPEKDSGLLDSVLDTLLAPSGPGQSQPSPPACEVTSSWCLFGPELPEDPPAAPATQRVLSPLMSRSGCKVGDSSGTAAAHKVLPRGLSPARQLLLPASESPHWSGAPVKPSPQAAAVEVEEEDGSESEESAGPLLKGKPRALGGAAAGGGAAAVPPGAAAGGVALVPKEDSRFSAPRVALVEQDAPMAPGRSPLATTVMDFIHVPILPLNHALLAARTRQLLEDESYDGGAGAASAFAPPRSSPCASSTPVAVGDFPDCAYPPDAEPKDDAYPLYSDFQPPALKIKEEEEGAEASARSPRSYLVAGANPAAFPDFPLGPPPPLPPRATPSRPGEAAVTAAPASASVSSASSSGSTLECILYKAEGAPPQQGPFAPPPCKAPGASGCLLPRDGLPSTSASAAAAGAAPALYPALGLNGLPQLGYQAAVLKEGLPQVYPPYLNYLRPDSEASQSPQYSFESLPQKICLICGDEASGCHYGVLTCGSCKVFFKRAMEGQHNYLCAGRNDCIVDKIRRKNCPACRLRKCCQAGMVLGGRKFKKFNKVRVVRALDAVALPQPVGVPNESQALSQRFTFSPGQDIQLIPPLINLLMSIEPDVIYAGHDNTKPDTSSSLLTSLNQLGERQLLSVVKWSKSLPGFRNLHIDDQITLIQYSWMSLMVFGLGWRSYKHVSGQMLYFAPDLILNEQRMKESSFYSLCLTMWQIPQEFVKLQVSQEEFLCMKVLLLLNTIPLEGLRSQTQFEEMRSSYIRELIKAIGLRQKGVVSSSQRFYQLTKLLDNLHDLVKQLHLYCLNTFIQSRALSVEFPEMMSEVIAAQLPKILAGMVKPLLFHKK
Sequence of THRA (gene 7067) (P10827 whole entry, looked up, the tested form may be a part): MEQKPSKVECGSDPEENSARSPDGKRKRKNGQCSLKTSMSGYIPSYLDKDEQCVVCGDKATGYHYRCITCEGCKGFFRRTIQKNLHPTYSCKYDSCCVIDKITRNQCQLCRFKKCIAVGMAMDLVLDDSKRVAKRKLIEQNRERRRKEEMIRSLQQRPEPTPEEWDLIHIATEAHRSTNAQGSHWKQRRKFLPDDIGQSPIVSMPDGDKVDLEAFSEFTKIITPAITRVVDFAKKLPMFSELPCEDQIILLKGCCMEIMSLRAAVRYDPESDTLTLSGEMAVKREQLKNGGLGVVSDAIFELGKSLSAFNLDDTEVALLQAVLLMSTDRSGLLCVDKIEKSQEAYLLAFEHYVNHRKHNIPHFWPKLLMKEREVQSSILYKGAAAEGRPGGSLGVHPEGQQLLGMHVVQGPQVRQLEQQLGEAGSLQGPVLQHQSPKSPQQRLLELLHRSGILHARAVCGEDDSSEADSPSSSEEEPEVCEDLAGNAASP
Sequence of Retinoic acid receptor RXR-alpha (Homo sapiens) (P19793 whole entry, looked up, the tested form may be a part): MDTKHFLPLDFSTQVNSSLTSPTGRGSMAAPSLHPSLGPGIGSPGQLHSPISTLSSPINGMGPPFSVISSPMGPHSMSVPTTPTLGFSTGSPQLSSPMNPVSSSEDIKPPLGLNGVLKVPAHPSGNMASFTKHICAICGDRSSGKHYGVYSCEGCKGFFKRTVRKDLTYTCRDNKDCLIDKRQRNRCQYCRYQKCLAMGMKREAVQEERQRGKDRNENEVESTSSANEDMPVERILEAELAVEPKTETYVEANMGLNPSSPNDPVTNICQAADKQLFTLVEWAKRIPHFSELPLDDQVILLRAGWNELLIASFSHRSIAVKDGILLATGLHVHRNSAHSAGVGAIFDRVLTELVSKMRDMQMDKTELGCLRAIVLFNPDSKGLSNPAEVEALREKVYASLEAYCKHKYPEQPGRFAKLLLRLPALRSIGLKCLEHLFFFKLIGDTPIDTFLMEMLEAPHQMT
Sequence of THRB (gene 7068) (P10828 whole entry, looked up, the tested form may be a part): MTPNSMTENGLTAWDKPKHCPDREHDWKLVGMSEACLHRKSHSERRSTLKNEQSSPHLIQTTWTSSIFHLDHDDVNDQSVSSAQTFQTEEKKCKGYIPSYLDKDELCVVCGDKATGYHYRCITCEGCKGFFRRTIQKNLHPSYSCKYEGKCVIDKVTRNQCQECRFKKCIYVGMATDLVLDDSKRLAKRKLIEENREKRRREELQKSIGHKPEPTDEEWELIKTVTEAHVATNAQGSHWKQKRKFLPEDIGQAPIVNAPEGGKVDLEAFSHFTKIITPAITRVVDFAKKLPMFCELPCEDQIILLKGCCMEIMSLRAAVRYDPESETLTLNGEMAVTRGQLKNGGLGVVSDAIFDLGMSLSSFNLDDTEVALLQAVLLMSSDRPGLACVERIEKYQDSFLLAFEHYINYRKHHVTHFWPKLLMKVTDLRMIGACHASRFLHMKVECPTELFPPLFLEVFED
Sequence of Thyroid hormone receptor alpha (Rattus norvegicus) + Thyroid hormone receptor beta (Rattus norvegicus) (P63059 whole entry, looked up): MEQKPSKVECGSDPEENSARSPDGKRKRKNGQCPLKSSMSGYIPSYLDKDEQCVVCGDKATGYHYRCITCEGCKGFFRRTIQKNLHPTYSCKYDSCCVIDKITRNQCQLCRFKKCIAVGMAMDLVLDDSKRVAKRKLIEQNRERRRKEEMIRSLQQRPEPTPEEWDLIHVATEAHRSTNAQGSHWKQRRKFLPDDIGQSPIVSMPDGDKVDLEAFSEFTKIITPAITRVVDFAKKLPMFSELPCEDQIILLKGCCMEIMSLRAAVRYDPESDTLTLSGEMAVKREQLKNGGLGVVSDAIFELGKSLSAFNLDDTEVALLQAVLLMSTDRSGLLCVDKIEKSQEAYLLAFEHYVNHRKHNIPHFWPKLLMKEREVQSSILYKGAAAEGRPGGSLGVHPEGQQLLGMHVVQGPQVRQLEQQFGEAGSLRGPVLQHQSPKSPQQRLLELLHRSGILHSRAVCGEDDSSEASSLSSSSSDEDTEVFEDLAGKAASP
Sequence of Thyroid hormone receptor alpha (Rattus norvegicus) + Thyroid hormone receptor beta (Rattus norvegicus) (P18113 whole entry, looked up): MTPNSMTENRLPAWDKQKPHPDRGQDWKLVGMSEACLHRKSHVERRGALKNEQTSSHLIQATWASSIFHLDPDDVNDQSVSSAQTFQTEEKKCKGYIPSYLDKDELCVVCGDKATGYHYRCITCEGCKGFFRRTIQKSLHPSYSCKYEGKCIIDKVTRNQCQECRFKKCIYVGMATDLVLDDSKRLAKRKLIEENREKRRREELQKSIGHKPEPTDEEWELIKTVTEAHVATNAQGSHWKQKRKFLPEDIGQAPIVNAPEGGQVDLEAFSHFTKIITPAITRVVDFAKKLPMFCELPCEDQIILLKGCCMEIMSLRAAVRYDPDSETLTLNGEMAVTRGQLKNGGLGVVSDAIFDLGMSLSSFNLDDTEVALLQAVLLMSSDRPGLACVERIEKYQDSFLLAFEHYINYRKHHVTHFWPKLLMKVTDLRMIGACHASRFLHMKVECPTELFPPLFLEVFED

Take `O=C(Oc1ccccc1)c1ccc(O)cc1`: the outcome in test [1], in test [2], in [3] and in test [4] was inactive.

Turning to `CC(=O)OCCC(C)CC(C)(C)C` (centres undefined), the result in [5], in test [6], in test [7], in test [8] and in [9] was inactive.

As for `Cc1ccc(C(C)C)cc1O`, the concentration at half-maximal activity (AC50) in test [10] was 41.4 µM (active).

`Nc1ccc(S(N)(=O)=O)cc1`: the outcome in test [6], in test [7], in test [8], in test [9] and in [11] was inactive.

With `O=Nc1ccc(Nc2ccccc2)cc1`, in [12], the half-maximal activity concentration (AC50) was 2.56 µM (active). In addition, in [13], the result was inactive.

For the molecule `CC(=O)O[C@]1(C(C)=O)CC[C@H]2[C@@H]3C[C@H](C)C4=CC(=O)CC[C@]4(C)[C@H]3CC[C@@]21C`, the outcome in [14] and in [15] was inactive.

Turning to `C[Si](O[Si](C)(C)C)O[Si](C)(C)C`, in test [12], the call was inactive.

Regarding `COC(=O)C1=C(C)NC(C)=C(C(=O)OCCN(C)Cc2ccccc2)C1c1cccc([N+](=O)[O-])c1` (centres undefined), the AC50 in test [1] is 25 µM (active); in [2], 79.9 µM (active); in [3], 72.7 µM (active); in [16] it was 21.8 µM (active). The result in test [17] and in [4] was inactive.

Turning to `CC(CCO)CCCC(C)(C)O` (centres undefined), in test [5], the AC50 is 1.44 µM (active). The result in test [6], in test [8] and in [9] was inactive.

Regarding `O=C[C@@H](O)[C@H](O)[C@H](O)CO`, the result in [12] and in test [13] was inactive.

Regarding `CCN(CC)c1ccc(C(=C2C=CC(=[N+](CC)CC)C=C2)c2ccc(S(=O)(=O)O)cc2S(=O)(=O)[O-])cc1`, the molecule was classed as inactive in test [12].

`C[C@H]1C[C@H]2[C@@H]3CCC4=CC(=O)C=C[C@]4(C)[C@@]3(F)[C@@H](O)C[C@]2(C)[C@@]1(O)C(=O)COP(=O)(O)O`: the result in test [1], in [2], in [3], in [17] and in [4] was inactive.

For the molecule `CCCCCCCCCCCCCC(=O)O`, in test [18], the AC50 is 166 µM (active).

`C[C@]12CC[C@H]3[C@@H](CCC4=CC(=O)CC[C@@]43C)[C@@H]1CC[C@@H]2C(=O)CO`: the outcome in [1], in [2], in [3], in test [16], in test [17] and in [4] was inactive.

Take `CC(=O)[C@H]1CC[C@H]2[C@@H]3CC=C4C[C@@H](O)CC[C@]4(C)[C@H]3CC[C@]12C`: the outcome in test [1], in [2], in test [3], in test [16] and in test [4] was inactive.

As to `CCCCC(CC)COC(=O)/C=C\C(=O)OCC(CC)CCCC` (centres undefined), the molecule was called inactive in test [12] and in test [13].

As for `c1ccc2[nH]ccc2c1`, the call in [12] and in [13] was inactive.
